Compound activity from PubChem.
Only some compounds are listed: those with a hit (about 3.5% of all), similar ones and a draw of the others.
mHTT-CaM PPI inh: mHTT-calmodulin interaction abrogation; P42858; AlphaScreen His-mHTT/GST-CaM binding, luminescence; inhibition, % at 15 µM; hit rate 3.6% among 190,000; AID 1671202;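 also: 0% = both proteins with DMSO and 100% = one protein alone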
Pf apPOL block: Pf-apPOL DNA polymerase inhibition; inhibition, % at 10 µM; AID 1794808; Recombinant Pf-apPOL, molecular beacon fluorescence, 1.5 h; hit rate 0.25% among 210,000
The depositor's hits bear a star. Rule as the data show it: active = inhibition above about 50%; inactive = the rest.

CC1=Nc2ccccc2C1=Cc1c(O)n(-c2ccc(Cl)cc2)c(=O)[nH]c1=O was read as mHTT-CaM PPI inh 15 and Pf apPOL block -2.
Cc1ccc(CNC(=O)c2cnn3c(C)c(Cc4cccc(Cl)c4)c(C)nc23)cc1 was read as mHTT-CaM PPI inh 4 and Pf apPOL block -5.
For O=C(Nc1ccc(Cl)cc1)c1cc(S(=O)(=O)NC2CCCCCC2)ccc1F the results were mHTT-CaM PPI inh 22 and Pf apPOL block 78*.
CC(C)c1cc(C2CCCN2C(=O)C2CCC2)no1 (configuration not stated) was read as mHTT-CaM PPI inh 3 and Pf apPOL block 0.
For CC(=O)N1CCN(CC(=O)N2N=C(c3ccc(C)c(C)c3)CC2c2ccccc2)CC1 (configuration not stated) the results were mHTT-CaM PPI inh 47 and Pf apPOL block 4.
For CC(C)n1c(COc2ccc(OC(F)(F)F)cc2)nnc1SCc1ccccc1 the results were Pf apPOL block -10.
`O=C1c2ccccc2NC(c2ccc(Cl)cc2)N1Cc1ccccc1` (configuration not stated) gave mHTT-CaM PPI inh -22 and Pf apPOL block 16.
Cc1cccc(C)c1Nc1c(-c2ccccn2)nc2ncccn12 was read as mHTT-CaM PPI inh 100* and Pf apPOL block 1.
O=C(c1ccc2c(c1)C1C=CCC1C(c1cccc([N+](=O)[O-])c1)N2)N1CCCCC1 (configuration not stated) was read as mHTT-CaM PPI inh 81* and Pf apPOL block -1.
For O=C(NCc1ccccc1)c1cc(N2C(=O)C=CC2=O)ccc1Cl the results were mHTT-CaM PPI inh 31 and Pf apPOL block -2.
CCN(CC)S(=O)(=O)c1ccc(C(=O)Nc2nnc(-c3cccs3)o2)cc1 was read as mHTT-CaM PPI inh 27 and Pf apPOL block 0.
`CCCCCNC(=O)c1cc(S(=O)(=O)N2CCc3ccccc32)ccc1F` gave mHTT-CaM PPI inh -3 and Pf apPOL block -2.
For Cn1c2c(c3cc(Br)ccc31)CCCC2=O the results were mHTT-CaM PPI inh -18 and Pf apPOL block 0.
Screening Cc1oc(C2CCN(S(=O)(=O)c3ccc(C#N)cc3)CC2)nc1C(=O)N(C)C returned mHTT-CaM PPI inh -5 and Pf apPOL block -2.
Screening C=CCN1C(=O)C2(Oc3ccccc3C3CC(c4ccccc4)=NN32)c2ccccc21 (configuration not stated) returned mHTT-CaM PPI inh 7 and Pf apPOL block 0.
CC1OC(Nc2ccc(OC(F)(F)Cl)cc2)C(O)C(O)C1O (configuration not stated) was read as mHTT-CaM PPI inh 3 and Pf apPOL block -1.
`Cc1c(Cl)c([N+](=O)[O-])nn1CCCC(=O)N(Cc1ccccc1)Cc1ccccc1` gave mHTT-CaM PPI inh 84* and Pf apPOL block -6.
For O=C(Nc1nc(-c2ccccn2)cs1)c1cc(-c2ccco2)on1 the results were mHTT-CaM PPI inh 100* and Pf apPOL block -213.
Screening O=C(Nc1ccc(-c2nc3ccccc3o2)cc1)c1cc(=O)c2ccccc2o1 returned mHTT-CaM PPI inh -14 and Pf apPOL block -5.
`Cc1ccc(C(=O)CC(=O)c2ccccc2C)c(O)c1` gave mHTT-CaM PPI inh 37 and Pf apPOL block 4.
Screening O=C(Nc1cccc(Br)c1)Oc1ccccc1 returned mHTT-CaM PPI inh -17 and Pf apPOL block -14.
For COc1ccc(Br)cc1C=C1Oc2c(ccc3c2CN(Cc2ccccn2)CO3)C1=O the results were mHTT-CaM PPI inh 100* and Pf apPOL block -197.
CCc1ccc(NC(=O)Cn2ccc3ccn(C)c3c2=O)cc1 was read as mHTT-CaM PPI inh 1 and Pf apPOL block -1.
For COc1cc(OC)cc(C(=O)N2CC(C)C(c3nc(-c4ccncc4)no3)C2)c1 (configuration not stated) the results were mHTT-CaM PPI inh 0 and Pf apPOL block -6.
Screening Cc1noc(C)c1C1CCCN1Cc1ccc(F)cc1F (configuration not stated) returned mHTT-CaM PPI inh -34 and Pf apPOL block -4.
`O=C1OC(c2ccccc2)=N/C1=C\C(Cl)=C\c1ccccc1` gave mHTT-CaM PPI inh 16 and Pf apPOL block 3.
`CC(=O)N(C)C1=C(N2CCCC2)C(=O)c2ccccc2C1=O` gave mHTT-CaM PPI inh 15 and Pf apPOL block -3.
Cc1sc2c(=O)n(C3CC3)cnc2c1C(=O)NC1CCCCCC1 was read as mHTT-CaM PPI inh -9 and Pf apPOL block 2.
O=C(Nc1ccc(F)cc1)O[C@@H]1C[C@H]2C[C@@H]1[C@H]1CCCCN1C2 was read as mHTT-CaM PPI inh -2 and Pf apPOL block -6.
`COCCCNC(=O)N1CCCCCC1c1ccc(C)s1` (configuration not stated) gave mHTT-CaM PPI inh -3 and Pf apPOL block 4.
CSC1=N/C(=C\c2ccc(N(C)C)cc2)C(=O)S1 was read as mHTT-CaM PPI inh 23 and Pf apPOL block -7.
Screening O=C(Nc1cccc(NC(=O)c2cc3ccccc3o2)c1)c1ccccc1 returned mHTT-CaM PPI inh 14 and Pf apPOL block 70*.
Cc1ccc(C(=O)N2CCC3(CC2)NC(=O)c2ccc(Cl)cc2N3)cc1 was read as mHTT-CaM PPI inh 1 and Pf apPOL block 2.
`O=C(C1CC(=O)N(c2ccc(F)cc2)C1)N1CCN(CCn2cccn2)CC1` (configuration not stated) gave mHTT-CaM PPI inh -5 and Pf apPOL block -5.
For Cc1ccnc(Nc2nc(-c3c(C)nc4ccccn34)cs2)c1 the results were mHTT-CaM PPI inh 62* and Pf apPOL block -7.
For CC(C)(Oc1ccc(Cl)cc1)C(=O)Nc1nnc(C2CC(=O)N(c3ccccc3)C2)o1 (configuration not stated) the results were mHTT-CaM PPI inh 98* and Pf apPOL block -35.
Screening COc1ccc(C)cc1NC(=O)C(NS(=O)(=O)c1cccs1)C(C)C (configuration not stated) returned mHTT-CaM PPI inh 0 and Pf apPOL block -1.
Cc1csc(-c2ccc(N3CCN(C(=O)c4ccncc4)CC3)nc2)n1 was read as mHTT-CaM PPI inh -3 and Pf apPOL block -10.
`COc1cccc(-c2nc(C3CCN(C(=O)c4nccc5ccccc45)CC3)no2)c1` gave mHTT-CaM PPI inh 98* and Pf apPOL block -6.
For COc1ccc(C(Nc2cc(C)ccn2)c2ccc3ccc(C)nc3c2O)cc1OC (configuration not stated) the results were mHTT-CaM PPI inh 96* and Pf apPOL block -55.
`OC(CCN1CCCCC1)c1ccc(-c2ccccc2)cc1` (configuration not stated) gave Pf apPOL block -4.
`CCC(C)NC(=O)CC1CCN(C(=O)c2ccccc2Cl)CC1` (configuration not stated) gave mHTT-CaM PPI inh 5 and Pf apPOL block -6.
CCOc1ccc(-c2cc(=O)n(CCCC(=O)Nc3ccc4sc(C)nc4c3)cn2)cc1 was read as mHTT-CaM PPI inh 10 and Pf apPOL block -5.
Screening CCCCOc1ccccc1NC(=O)c1ccc(Cl)cc1 returned mHTT-CaM PPI inh -44 and Pf apPOL block -18.
Screening O=C(O)[C@H]1CC=C[C@H]2CCN(Cc3ccc(Cl)c(Cl)c3)C(=O)[C@@H]12 returned mHTT-CaM PPI inh 35 and Pf apPOL block -8.
For CC1=CC(=O)C=C/C1=N\OC1=C(O/N=C2\C=CC(=O)C=C2C)C(=O)c2ccccc2C1=O the results were mHTT-CaM PPI inh active and Pf apPOL block 6.
`COc1ccc(Cl)cc1NC(=O)N1CCN(Cc2nc(-c3ccco3)cs2)CC1` gave mHTT-CaM PPI inh 64* and Pf apPOL block 7.
`Cc1[nH]c2ccccc2c1CN1CCc2ccccc2C1` gave mHTT-CaM PPI inh 62* and Pf apPOL block -5.
